# Results from ChEMBL document CHEMBL3433997, “St. Jude Leishmania screening dataset” (2016).
# Molecular target: Solute carrier family 2, facilitated glucose transporter member 1 (Homo sapiens) (UniProt P11166)
# Assay: ST_JUDE_LEISH: Cytotoxicity at 2uM final concentration against transgenic Leishmania Mexicana promastigotes LmGLUT1 that are glucose transport deficient and complemented with the human glucose transporter GLUT1. Activity is measured by DNA content using SYBR green in vitro
# Assay type: functional
# Solute carrier family 2, facilitated glucose transporter member 1 (Homo sapiens), sequence (P11166 whole entry): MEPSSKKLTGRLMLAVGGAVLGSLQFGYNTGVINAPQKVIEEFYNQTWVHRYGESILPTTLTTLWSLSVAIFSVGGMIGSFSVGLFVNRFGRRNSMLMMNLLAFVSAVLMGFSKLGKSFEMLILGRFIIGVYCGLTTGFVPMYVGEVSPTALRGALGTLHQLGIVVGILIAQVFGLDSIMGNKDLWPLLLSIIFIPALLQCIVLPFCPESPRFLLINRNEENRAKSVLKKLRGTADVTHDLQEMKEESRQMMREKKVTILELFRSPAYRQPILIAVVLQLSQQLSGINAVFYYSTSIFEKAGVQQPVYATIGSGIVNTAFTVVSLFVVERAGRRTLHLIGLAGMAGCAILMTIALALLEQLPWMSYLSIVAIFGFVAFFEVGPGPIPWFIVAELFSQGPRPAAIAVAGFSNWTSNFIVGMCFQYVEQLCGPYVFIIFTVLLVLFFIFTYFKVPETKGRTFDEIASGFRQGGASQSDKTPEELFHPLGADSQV
row,SMILES,inhibition
1,Cc1cc(N[C@@H](CC(C)C)C(=O)NC2CCCC2)nc(NCCc2ccc(F)cc2)n1,3.05%
2,Cc1cc(NCC(C)C)c2[nH]nc(-c3ccccc3)c2n1,2.41%
3,CCCCCCCN(CCCCCCC)CCNc1cc(C)nc2ccccc12,6.37%
4,CCOC(=O)N1CCN(CCCCNc2c3ccc(Cl)cc3nc3ccc(OC)cc23)CC1,10.8%
5,COc1ccc2ncc(F)c([C@@H](O)CN3CCC(NCc4cc5c(cn4)OCS5)CC3)c2c1,5.71%
6,CCC(=O)N1CCc2cc(Br)cc(S(=O)(=O)N3CC(C)CC(C)C3)c21 (stereo not given),5.05%
7,Oc1ccc(CN2CCC(N3CCN(CCc4ccccc4)CC3)C(O)C2)cc1Cl (stereo not given),1.3%
8,COC(=O)c1ccc2nc(-c3ccc(C(=O)NC4CCN(Cc5ccccc5)CC4)s3)[nH]c2c1,6.63%
9,COc1ccc(N2CCN(CCCCNC(=O)c3ccc(NC(=O)c4cc(C(F)(F)F)cc(C(F)(F)F)c4)cc3)CC2)cc1OC,1.59%
10,CCN1CCC(N(Cc2ccc(-c3ccc(C(F)(F)F)cc3)cc2)C(=O)Cn2c(CCc3cccc(F)c3F)nc(=O)c3ccccc32)CC1,1.25%
11,CS(=O)(=O)Cc1ccc(Nc2nccc(NC3CCN(c4nccc(C(F)(F)F)n4)CC3)n2)cc1,2.96%
12,Cc1nc(-c2ccncc2)sc1C(=O)Nc1ccc(Cl)cc1C(=O)Nc1ccc(Cl)cc1,3.13%
13,CC(CN1CCN(C)CC1)C(=O)Nc1ccc(-c2ccc(-c3nc4ccccc4[nH]3)cc2)cc1 (stereo not given),0.19%
14,O=C(Nc1cccc(-c2cccc(-c3nc4ccccc4[nH]3)c2)c1)c1cccnc1,2.95%
15,CCOc1ccc2c(=NN=Cc3ccccn3)cc(C)[nH]c2c1,9.68%
16,c1ccc2oc(-c3cc4ccncc4cc3OC3CCNCC3)cc2c1,-1.3%
17,CCCn1c(O)nnc1SCC(=O)Nc1cc(C(F)(F)F)ccc1Cl,6.43%
18,CC(C)c1sc(N2CCN(C)CC2)nc1C(=O)NCCc1ccc(Br)cc1,3.06%
19,CCCCCCCN(Cc1ccc(OC(C)(C)C(=O)OCC)cc1)C(=O)Nc1ccccc1OCC,-0.85%
20,CC(=O)Nc1ccc([N+](=O)[O-])c2c(Br)cccc12,8.2%

row,SMILES,inhibition
1,CCn1ncc(Cl)c1CN(C)S(=O)(=O)c1ccc(Br)cc1,-0.68%
2,O=C(Nc1ccc(C(=O)Oc2ccc(-c3ccccc3)cc2)cc1)N[C@@H](Cc1ccc(O)cc1)C(=O)NC1CCN(Cc2ccc(O)cc2)C1 (stereo not given in full),2.56%
3,CCOC(=O)C1=C(C)N=c2sc(=Cc3ccccc3O)c(=O)n2C1c1ccc(OC)c2ccccc12 (stereo not given),-1.25%
4,O=C(Nc1ccccc1Cc1ccccc1)c1ccccc1C(F)(F)F,6.25%
5,COC(=O)c1ccc(Nc2nccc(Nc3ccc(Oc4ccccc4)cc3)n2)cc1,5.22%
6,Fc1ccccc1COc1ccc(Nc2ncnc3ccc(-c4nnc(C(F)(F)F)o4)cc23)cc1Cl,6.41%
7,Cc1cc(-c2cccc(CNCCc3ccc(Cl)cc3)c2)cnc1N,6.5%
8,Clc1ccc(-c2ccc(CNCCCN3CCCC3)cc2)cc1,4.04%
9,CC12CCC(=O)N1C(C(=O)Nc1cccc(C(=O)Nc3cccc(C(F)(F)F)c3)c1)CS2 (stereo not given),5.52%
10,NC1=NC(Cc2ccccc2)(c2ccncc2)C(=O)N1CCCc1ccccc1 (stereo not given),3.32%
11,O=C(Nc1cccc(CN2CCCN(Cc3ccc4c(c3)OCO4)CC2)c1)c1cc2ccccc2s1,-0.41%
12,CC(C)c1ccc(CN2CCC(NC(=O)c3ccc(-c4cccc(Cl)c4)s3)CC2)cc1,5.24%
13,Clc1ccc2c(NN=Cc3ccccc3)ccnc2c1,7.48%
14,CC(CN1CCN(CC(c2ccc(F)cc2)N2CCN(C)CC2)CC1)C(=O)c1ccc(O)cc1 (stereo not given),2.71%
15,O=C(/C=C/c1ccc(Cl)c(Cl)c1)NCCCCCN1CCC(C(=O)Nc2ccc(F)c(Cl)c2)CC1,4.66%
16,Cc1cc(F)ccc1[C@H]1CNCCN1C(=O)N(C)[C@@H](C)c1cc(C(F)(F)F)cc(C(F)(F)F)c1,-0.55%
17,NS(=O)(=O)c1cncc(-c2ccc3nccc(-c4cn[nH]c4)c3n2)c1,6.71%
18,C=CCNc1cc(-c2ccccn2)nc(-c2ccccn2)n1,31.9%
19,c1cc(CN2CCc3ccccc3CC2)cc(-c2c[nH]c3nc(NC4CCCC4)ncc23)c1,-0.02%
20,CC(C)N1CCCN(C(=O)C2CCN(c3ccc(C(=O)N4CCCC4)cn3)CC2)CC1,5.32%

# Molecular target: Hexose transporter 1 (Plasmodium falciparum) (UniProt O97467)
# Assay: ST_JUDE_LEISH: Cytotoxicity at 2uM final concentration against transgenic Leishmania Mexicana promastigotes LmPfHT that are glucose transport deficient and complemented with the Plasmodium falciparum hexose transporter. Activity is measured by DNA content using SYBR green in vitro
# Assay type: functional
row,SMILES,inhibition
1,Cc1cc(N[C@@H](CC(C)C)C(=O)NC2CCCC2)nc(NCCc2ccc(F)cc2)n1,1.34%
2,Cc1cc(NCC(C)C)c2[nH]nc(-c3ccccc3)c2n1,3.39%
3,CCCCCCCN(CCCCCCC)CCNc1cc(C)nc2ccccc12,5.18%
4,CCOC(=O)N1CCN(CCCCNc2c3ccc(Cl)cc3nc3ccc(OC)cc23)CC1,9.69%
5,COc1ccc2ncc(F)c([C@@H](O)CN3CCC(NCc4cc5c(cn4)OCS5)CC3)c2c1,1.41%
6,CCC(=O)N1CCc2cc(Br)cc(S(=O)(=O)N3CC(C)CC(C)C3)c21 (stereo not given),3.54%
7,Oc1ccc(CN2CCC(N3CCN(CCc4ccccc4)CC3)C(O)C2)cc1Cl (stereo not given),-0.2%
8,COC(=O)c1ccc2nc(-c3ccc(C(=O)NC4CCN(Cc5ccccc5)CC4)s3)[nH]c2c1,10.5%
9,COc1ccc(N2CCN(CCCCNC(=O)c3ccc(NC(=O)c4cc(C(F)(F)F)cc(C(F)(F)F)c4)cc3)CC2)cc1OC,2.48%
10,CCN1CCC(N(Cc2ccc(-c3ccc(C(F)(F)F)cc3)cc2)C(=O)Cn2c(CCc3cccc(F)c3F)nc(=O)c3ccccc32)CC1,2.57%
11,CS(=O)(=O)Cc1ccc(Nc2nccc(NC3CCN(c4nccc(C(F)(F)F)n4)CC3)n2)cc1,1.41%
12,Cc1nc(-c2ccncc2)sc1C(=O)Nc1ccc(Cl)cc1C(=O)Nc1ccc(Cl)cc1,3.01%
13,CC(CN1CCN(C)CC1)C(=O)Nc1ccc(-c2ccc(-c3nc4ccccc4[nH]3)cc2)cc1 (stereo not given),3.04%
14,O=C(Nc1cccc(-c2cccc(-c3nc4ccccc4[nH]3)c2)c1)c1cccnc1,2.73%
15,CCOc1ccc2c(=NN=Cc3ccccn3)cc(C)[nH]c2c1,7.32%
16,c1ccc2oc(-c3cc4ccncc4cc3OC3CCNCC3)cc2c1,-3.57%
17,CCCn1c(O)nnc1SCC(=O)Nc1cc(C(F)(F)F)ccc1Cl,4.55%
18,CC(C)c1sc(N2CCN(C)CC2)nc1C(=O)NCCc1ccc(Br)cc1,1.28%
19,CCCCCCCN(Cc1ccc(OC(C)(C)C(=O)OCC)cc1)C(=O)Nc1ccccc1OCC,-1.76%
20,CC(=O)Nc1ccc([N+](=O)[O-])c2c(Br)cccc12,8.74%

row,SMILES,inhibition
1,CCn1ncc(Cl)c1CN(C)S(=O)(=O)c1ccc(Br)cc1,-0.62%
2,O=C(Nc1ccc(C(=O)Oc2ccc(-c3ccccc3)cc2)cc1)N[C@@H](Cc1ccc(O)cc1)C(=O)NC1CCN(Cc2ccc(O)cc2)C1 (stereo not given in full),2.9%
3,CCOC(=O)C1=C(C)N=c2sc(=Cc3ccccc3O)c(=O)n2C1c1ccc(OC)c2ccccc12 (stereo not given),-0.06%
4,O=C(Nc1ccccc1Cc1ccccc1)c1ccccc1C(F)(F)F,1.68%
5,COC(=O)c1ccc(Nc2nccc(Nc3ccc(Oc4ccccc4)cc3)n2)cc1,9.95%
6,Fc1ccccc1COc1ccc(Nc2ncnc3ccc(-c4nnc(C(F)(F)F)o4)cc23)cc1Cl,5.31%
7,Cc1cc(-c2cccc(CNCCc3ccc(Cl)cc3)c2)cnc1N,6.59%
8,Clc1ccc(-c2ccc(CNCCCN3CCCC3)cc2)cc1,3.04%
9,CC12CCC(=O)N1C(C(=O)Nc1cccc(C(=O)Nc3cccc(C(F)(F)F)c3)c1)CS2 (stereo not given),6.47%
10,NC1=NC(Cc2ccccc2)(c2ccncc2)C(=O)N1CCCc1ccccc1 (stereo not given),3.32%
11,O=C(Nc1cccc(CN2CCCN(Cc3ccc4c(c3)OCO4)CC2)c1)c1cc2ccccc2s1,-0.3%
12,CC(C)c1ccc(CN2CCC(NC(=O)c3ccc(-c4cccc(Cl)c4)s3)CC2)cc1,4.2%
13,Clc1ccc2c(NN=Cc3ccccc3)ccnc2c1,6.89%
14,CC(CN1CCN(CC(c2ccc(F)cc2)N2CCN(C)CC2)CC1)C(=O)c1ccc(O)cc1 (stereo not given),2.35%
15,O=C(/C=C/c1ccc(Cl)c(Cl)c1)NCCCCCN1CCC(C(=O)Nc2ccc(F)c(Cl)c2)CC1,1.87%
16,Cc1cc(F)ccc1[C@H]1CNCCN1C(=O)N(C)[C@@H](C)c1cc(C(F)(F)F)cc(C(F)(F)F)c1,-0.16%
17,NS(=O)(=O)c1cncc(-c2ccc3nccc(-c4cn[nH]c4)c3n2)c1,7.77%
18,C=CCNc1cc(-c2ccccn2)nc(-c2ccccn2)n1,9.08%
19,c1cc(CN2CCc3ccccc3CC2)cc(-c2c[nH]c3nc(NC4CCCC4)ncc23)c1,-0.68%
20,CC(C)N1CCCN(C(=O)C2CCN(c3ccc(C(=O)N4CCCC4)cn3)CC2)CC1,4.11%
